Experimental data taken from PubChem BioAssay (Tox21).
Records with an inconclusive call do not appear. The source made the active and inactive calls. Calls follow the shape of the dose curve; as a rule, active = well fitted cell-killing curve with a large enough effect in the repeat runs; inconclusive = weak or mixed curves; inactive = no such curve, though single readings can be large or run the other way.
% is scaled to controls: 0 for no effect and ±100 for the full control effect.

Assay: qHTS assay to identify small molecule agonists of the peroxisome proliferator-activated receptor delta (PPARd) signaling pathway - cell viability counter screen (AID 743211); also: nearly all actives have a fitted effect of over 55% in size
Conditions: PPARd-bla HEK293H viability, CellTiter-Glo luminescence, 17 h; series mostly up to 62.6 µM; activity change, negative = cytotoxicity: at the top concentration
Excerpt: U.S. Tox21 Program National Center for Advancing Translational Sciences [NCATS] NIH Chemical Genomics Center [NCGC] U.S. Environmental Protection Agency [EPA] National Institutes of Environmental Health Sciences [NIEHS] National Toxicology Program [NTP] U.S. Food and Drug Administration [FDA] Tox21 Assay Overview: The peroxisome proliferator-activated receptors (PPARs) are lipid-activated transcription factors of the nuclear receptor superfamily with three distinct subtypes namely PPAR alpha, PPAR delta (PPARd) and PPAR gamma. All these subtypes heterodimerizes with Retinoid X receptor (RXR) and have different physiological functions. […] To identify the compounds that activate PPAR-delta signaling, GeneBLAzer PPAR delta UAS-bla HEK293H cell line (Invitrogen, Carlsbad, CA, USA) containing a beta-lactamase reporter gene under the control of an Upstream Activator Sequence (UAS) was used to screen the Tox21 compound library. The cytotoxicity of the Tox21 compound library against the PPARd-bla cell line was tested in parallel by measuring the cell viability using CellTiter-Glo assay (Promega, Madison, WI) in the same wells.
Tox21 Assay Protocol Summary: PPARd-bla cells were dispensed at 3000 cells/6uL/well in 1536-well black wall/clear bottom plates using a Multidrop Combi (Thermo Fisher Scientific, Waltham, MA) dispenser. After the assay plates were incubated at 37 C and 5% CO2 for 5 h, 23 nL of compounds dissolved in DMSO, positive controls or DMSO only was transferred to the assay plate by a Pintool station (Kalypsys, San Diego, CA). The assay plates were incubated at 37C for 17 h. After 1 uL of LiveBLAzerTM B/G FRET substrate was added using a Bioraptr Flying Reagent Dispenser (FRD) workstation (Beckman Coulter, Indianapolis, IN, USA), the plates were incubated at room temperature for 2 h, and fluorescence intensity was measured by an Envision plate reader (PerkinElmer, Shelton, CT). For cell viability readout that measures cytotoxicity, 3 ul/well of CellTiter-Glo reagent was added into the assay plates using a Bioraptr FRD. After 30 min incubation at room temperature, the luminescence intensity in the plates was measured using a ViewLux plate reader (PerkinElmer).
In the case of `N#Cc1ccncc1`, the “activity change, negative = cytotoxicity” value is reported as 2.33% [at 81.1 µM] (inactive). For `O=C(CCCN1CCC(n2c(=O)[nH]c3ccccc32)CC1)c1ccc(F)cc1`, the “activity change, negative = cytotoxicity” value was -12.6% (inactive). With `CCCSP(=O)(OCC)Oc1ccc(Br)cc1Cl` (stereo not given) the “activity change, negative = cytotoxicity” value was -4.27% (inactive). With `CC(C)CC(N(C)C)C1(c2ccc(Cl)cc2)CCC1` (stereo not given) the “activity change, negative = cytotoxicity” value was -12.8% (inactive). In the case of `Cc1nnc2n1-c1sc(CCC(=O)N3CCOCC3)cc1C(c1ccccc1Cl)=NC2`, the “activity change, negative = cytotoxicity” value is reported as 17.8% (inactive). In the case of `CCC(Cl)[N+](=O)[O-]` (stereo not given), the “activity change, negative = cytotoxicity” value is reported as 0.265% [at 81.1 µM] (inactive). In the case of `CC1(C)CON(Cc2ccccc2Cl)C1=O`, the “activity change, negative = cytotoxicity” value is reported as 5% (inactive). For `CN1C(=S)CN=C(c2ccccc2)c2cc(Cl)ccc21`, the “activity change, negative = cytotoxicity” value was 1.85% (inactive). In the case of `CC1CCC(=O)O1` (stereo not given), the “activity change, negative = cytotoxicity” value is reported as 4.35% (inactive). For `O=[N+]([O-])c1cccc2cccnc12`, the “activity change, negative = cytotoxicity” value was 1.25% [at 81.1 µM] (inactive). With `Nc1cc2c3c(c1)C(c1ccccc1)=N[C@@H](NC(=O)c1cccnc1)C(=O)N3CC2` the “activity change, negative = cytotoxicity” value was -11.4% (inactive). With `CCN(CC)c1nc(C)cc(OP(=S)(OC)OC)n1` the “activity change, negative = cytotoxicity” value was 2% (inactive). For `ClC(Cl)(Cl)C(Cl)(Cl)Cl`, the “activity change, negative = cytotoxicity” value was -2.25% [at 81.1 µM] (inactive). With `[O]=[Cd]` the “activity change, negative = cytotoxicity” value was -7.09% (inactive). For `NC(=S)C(N)=S`, the “activity change, negative = cytotoxicity” value was 5.84% (inactive). For `ClC(Cl)C(Cl)Cl`, the “activity change, negative = cytotoxicity” value was 1.76% [at 81.1 µM] (inactive). With `CCC/C(=N\OCC)C1=C(O)CC(CC(C)SCC)CC1=O` (stereo not given) the “activity change, negative = cytotoxicity” value was -0.97% [at 81.1 µM] (inactive). With `O=C(Cc1ccccc1)OCc1ccccc1` the “activity change, negative = cytotoxicity” value was 3.02% [at 81.1 µM] (inactive). For `COC(=O)C(C)Oc1ccc(Oc2ccc(Cl)cc2Cl)cc1` (stereo not given), the “activity change, negative = cytotoxicity” value was -3.35% (inactive). In the case of `Cc1coc2c1CCC(C)C2` (stereo not given), the “activity change, negative = cytotoxicity” value is reported as 1.05% [at 81.1 µM] (inactive). For `Cc1ncsc1CCCl`, the “activity change, negative = cytotoxicity” value was -1.89% (inactive). In the case of `C1CCC(C2CCCCC2)CC1`, the “activity change, negative = cytotoxicity” value is reported as -15.5% (inactive). With `CC1(C)COP(Oc2ccccc2)OC1` the “activity change, negative = cytotoxicity” value was 10.7% (inactive). In the case of `CC(C=O)Cc1ccc2c(c1)OCO2` (stereo not given), the “activity change, negative = cytotoxicity” value is reported as 5.58% (inactive). In the case of `C[N+](C)=CCl`, the “activity change, negative = cytotoxicity” value is reported as 6.18% (inactive). For `[Cl][Sn]([Cl])([Cl])[Cl]`, the “activity change, negative = cytotoxicity” value was 3.17% [at 81.1 µM] (inactive). In the case of `Nc1cc(Cl)ccc1O`, the “activity change, negative = cytotoxicity” value is reported as 2% (inactive). With `O=C(CCN1CC1)OCC(CO)(COC(=O)CCN1CC1)COC(=O)CCN1CC1` the “activity change, negative = cytotoxicity” value was 1.35% (inactive). With `O=C(O)c1cccc(Cl)c1` the “activity change, negative = cytotoxicity” value was -0.917% (inactive). For `O=C(O)C(Br)CBr` (stereo not given), the “activity change, negative = cytotoxicity” value was -0.396% [at 81.1 µM] (inactive). For `O=NN1CCCCC1`, the “activity change, negative = cytotoxicity” value was 1.12% (inactive). In the case of `CN1CCC(O)(c2ccc(F)cc2)C(C(=O)c2ccc(F)cc2)C1` (stereo not given), the “activity change, negative = cytotoxicity” value is reported as 3.56% (inactive). For `C#CCN1C(=O)COc2cc(F)c(N3C(=O)C4=C(CCCC4)C3=O)cc21`, the “activity change, negative = cytotoxicity” value was -2.79% (inactive). In the case of `C[C@]12CC[C@H]3[C@@H](CC=C4C[C@@H](O)CC[C@@]43C)[C@@H]1CC[C@@H]2O`, the “activity change, negative = cytotoxicity” value is reported as -0.612% (inactive). For `Oc1c(Cl)cccc1Cl`, the “activity change, negative = cytotoxicity” value was 0.727% (inactive). With `O=C(O)c1ccc2[nH]cc(CCCCN3CC=C(c4ccccc4)CC3)c2c1` the “activity change, negative = cytotoxicity” value was 0.855% (inactive). For `COC(=O)COc1ccc(Cl)cc1Cl`, the “activity change, negative = cytotoxicity” value was 3.85% (inactive). For `Cc1ncc2n1-c1ccc(Cl)cc1C(c1ccccc1F)=NC2`, the “activity change, negative = cytotoxicity” value was -3.46% (inactive). In the case of `O=C1OC(CCN2CCCCC2)OC1(c1ccccc1)c1ccccc1` (stereo not given), the “activity change, negative = cytotoxicity” value is reported as -0.452% (inactive). In the case of `COC(C)(C)C`, the “activity change, negative = cytotoxicity” value is reported as -9.01% (inactive).
